# Laboratory results reported in PubChem BioAssay (EPA / NIEHS).
# Activity calls are given as the source filed them. How the source made its calls: active means hit-call score of the fitted dose curve at least 0.9, where 1 is the maximum; inactive means score below 0.9.
# Columns and labels:
# Details in all cases: mRNA level, 48 h; actives raise or lower the signal
# [1] = read-out: Cytochrome P450 (CYP24A1), CYP24A1 (gene 1591); assay: LTEA_HepaRG_CYP24A1: Life Technologies and Expression Analysis (LTEA) Assay for Cytochrome P450 (CYP24A1) using HepaRG (AID 2283478)
# Method in brief: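 Differentiated HepaRG cells, pre-cultured 48 h, were exposed in duplicate for 48 h in serum-free induction medium to 8 half-log concentrations (top 100 uM, 0.5% DMSO). CYP24A1 mRNA was quantified by TaqMan qRT-PCR, normalized to ACTB/GAPDH/POLR2A, fitted bidirectionally versus DMSO.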
# [2] = read-out: Cytochrome P450 (CYP1A2), CYP1A2 (gene 1544); assay: LTEA_HepaRG_CYP1A2: Life Technologies and Expression Analysis (LTEA) Assay for Cytochrome P450 (CYP1A2) using HepaRG (AID 2283479)
# Method in brief: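 Differentiated human HepaRG cells in serum-free induction medium were exposed in duplicate for 48 h to 8-point half-log concentrations up to 100 uM in 0.5% DMSO. CYP1A2 mRNA measured by qRT-PCR, normalized to ACTB, GAPDH, POLR2A; bidirectional fit vs DMSO.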
# [3] = read-out: cysteine-aspartic acid protease (CASP8), CASP8 (gene 841); assay: LTEA_HepaRG_CASP8: Life Technologies and Expression Analysis (LTEA) Assay for cysteine-aspartic acid protease (CASP8) using HepaRG (AID 2283480)
# Method in brief: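 Concentration-response in duplicate up to 100 uM (half-log steps, 0.5% DMSO) on differentiated HepaRG cultures for 48 h. Expression change of CASP8 mRNA is determined by TaqMan qRT-PCR with housekeeping-gene normalization.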
# [4] = read-out: Cytochrome P450 (CYP2B6), CYP2B6 (gene 1555); assay: LTEA_HepaRG_CYP2B6: Life Technologies and Expression Analysis (LTEA) Assay for Cytochrome P450 (CYP2B6) using HepaRG (AID 2283481)
# Method in brief: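 Differentiated HepaRG cells, serum-free induction medium, exposed 48 h in duplicate to 8-point half-log concentrations from 100 uM in 0.5% DMSO. CYP2B6 mRNA by qRT-PCR, normalized to ACTB, GAPDH, POLR2A; bidirectional fit versus DMSO.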
# [5] = read-out: CYP2C8 (gene 1558); assay: LTEA_HepaRG_CYP2C8: Life Technologies and Expression Analysis (LTEA) Assay for CYP2C8 using HepaRG (AID 2283483)
# Method in brief: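 This is a transcriptional endpoint in HepaRG cultures: 48 h exposure, highest concentration 100 uM. CYP2C8 mRNA is quantified by TaqMan qRT-PCR.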
# [6] = read-out: CYP2C9 (gene 1559); assay: LTEA_HepaRG_CYP2C9: Life Technologies and Expression Analysis (LTEA) Assay for CYP2C9 using HepaRG (AID 2283484)
# Method in brief: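 Eight-point concentration-response (highest 100 uM, half-log dilutions) in HepaRG cells for 48 h; CYP2C9 expression by qRT-PCR normalized to ACTB, GAPDH, POLR2A. Bidirectional fit, DMSO baseline.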
# [7] = read-out: CYP2E1 (gene 1571); assay: LTEA_HepaRG_CYP2E1: Life Technologies and Expression Analysis (LTEA) Assay for CYP2E1 using HepaRG (AID 2283485)
# Method in brief: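 CYP2E1 transcript measured by Fluidigm qRT-PCR against three housekeeping genes in human HepaRG cells treated 48 h (top 100 uM, half-log steps, 0.5% DMSO vehicle). Gain or loss fitted relative to DMSO baseline.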
# [8] = read-out: Cytochrome P450 3A4 (Homo sapiens) (UniProt P08684); assay: LTEA_HepaRG_CYP3A4: Life Technologies and Expression Analysis (LTEA) Assay for CYP3A4 using HepaRG (AID 2283487)
# Method in brief: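 In a human hepatic line (HepaRG), duplicate wells were treated 48 h with up to 100 uM chemical in half-log dilutions. Endpoint: CYP3A4 mRNA induction or loss relative to 0.5% DMSO vehicle, by qRT-PCR.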
# [9] = read-out: DNA damage-inducible transcript 3 (DDIT3), DDIT3 (gene 1649); assay: LTEA_HepaRG_DDIT3: Life Technologies and Expression Analysis (LTEA) Assay for DNA damage-inducible transcript 3 (DDIT3) using HepaRG (AID 2283488)
# Method in brief: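 DDIT3 transcript was quantified by qRT-PCR with ACTB/GAPDH/POLR2A normalization after 48 h chemical treatment of differentiated HepaRG cells in 0.5% DMSO. Dosing was eight-point, half-log, top 100 uM, duplicate wells. Curves fitted bidirectionally versus DMSO.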
# [10] = read-out: Pro-epidermal growth factor (Homo sapiens) (UniProt P01133); assay: LTEA_HepaRG_EGF: Life Technologies and Expression Analysis (LTEA) Assay for Epidermal growth factor (EGF) using HepaRG (AID 2283489)
# Method in brief: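 Differentiated human HepaRG cells, plated 48 h then switched to serum-free induction medium, were exposed for 48 h to test chemicals (8-point half-log series, top 100 uM, 0.5% DMSO). EGF mRNA was quantified by qRT-PCR, normalized to ACTB, GAPDH, POLR2A.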
# [11] = read-out: Ezrin (EZR), EZR (gene 7430); assay: LTEA_HepaRG_EZR: Life Technologies and Expression Analysis (LTEA) Assay for Ezrin (EZR) using HepaRG (AID 2283491)
# Method in brief: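 Gain or loss of EZR mRNA is scored relative to 0.5% DMSO in human HepaRG cultures treated 48 h with test chemicals in duplicate, eight half-log concentrations from 100 uM.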
# [12] = read-out: Cytochrome P450 3A7 (Homo sapiens) (UniProt P24462); assay: LTEA_HepaRG_CYP3A7: Life Technologies and Expression Analysis (LTEA) Assay for CYP3A7 using HepaRG (AID 2283492)
# Method in brief: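 HepaRG cells plated 48 h, then dosed in serum-free induction medium for 48 h at 8 concentrations (top 100 uM, half-log steps, 0.5% DMSO). CYP3A7 mRNA by qRT-PCR, normalised to ACTB/GAPDH/POLR2A; bidirectional fit versus DMSO.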
# [13] = read-out: CYP3A5 (gene 1577); assay: LTEA_HepaRG_CYP3A5: Life Technologies and Expression Analysis (LTEA) Assay for CYP3A5 using HepaRG (AID 2283493)
# Method in brief: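 mRNA levels were quantified by qRT-PCR on Fluidigm arrays and normalized to three housekeeping genes. Differentiated HepaRG cells received 48 h exposure (top 100 uM, half-log steps, 0.5% DMSO vehicle, duplicate); bidirectional fitting versus DMSO.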
# [14] = read-out: Fatty Acid-Binding Protein 1 (FABP1), FABP1 (gene 2168); assay: LTEA_HepaRG_FABP1: Life Technologies and Expression Analysis (LTEA) Assay for Fatty Acid-Binding Protein 1 (FABP1) using HepaRG (AID 2283494)
# Method in brief: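 Values reflect bidirectional concentration-response fitting of FABP1 mRNA change against 0.5% DMSO controls. Human HepaRG cultures received eight half-log doses (top 100 uM) for 48 h; expression quantified by TaqMan qRT-PCR with housekeeping-gene normalization.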
# [15] = read-out: Cytochrome P450 4A22 (Homo sapiens) (UniProt Q5TCH4); assay: LTEA_HepaRG_CYP4A22: Life Technologies and Expression Analysis (LTEA) Assay for Cytochrome P450 4A22 (CYP4A22) using HepaRG (AID 2283495)
# Method in brief: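 qRT-PCR of CYP4A22 mRNA (Fluidigm TaqMan, normalized to three housekeeping genes) after 48 h chemical exposure of HepaRG cells; 8-point half-log series, top 100 uM, 0.5% DMSO vehicle. Bidirectional curve fitting vs DMSO baseline.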
# [16] = read-out: Cytochrome P450 7A1 (Homo sapiens) (UniProt P22680); assay: LTEA_HepaRG_CYP7A1: Life Technologies and Expression Analysis (LTEA) Assay for Cytochrome P450 7A1 (CYP7A1) using HepaRG (AID 2283496)
# Method in brief: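 HepaRG, 48 h exposure, 8-pt half-log series from 100 uM, 0.5% DMSO vehicle, duplicates. Readout: TaqMan qRT-PCR mRNA vs three housekeeping genes; bidirectional curve fit against DMSO baseline.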
# [17] = read-out: Glutathione S-Transferase (GSTA2), GSTA2 (gene 2939); assay: LTEA_HepaRG_GSTA2: Life Technologies and Expression Analysis (LTEA) Assay for Glutathione S-Transferase (GSTA2) using HepaRG (AID 2283497)
# Method in brief: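 Oxidative-stress marker GSTA2 is quantified by TaqMan qRT-PCR in HepaRG cultures treated 48 h across an eight-point range to 100 uM. Expression is normalized to endogenous controls and compared with 0.5% DMSO vehicle.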
# [18] = read-out: Cytochrome P450 2C19 (Homo sapiens) (UniProt P33261); assay: LTEA_HepaRG_CYP2C19: Life Technologies and Expression Analysis (LTEA) Assay for CYP2C19 using HepaRG (AID 2283482)
# Method in brief: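 Differentiated human HepaRG cells were exposed for 48 h in serum-free induction medium to 8 concentrations (top 100 uM, half-log steps, 0.5% DMSO). CYP2C19 mRNA was measured by qRT-PCR, normalized to ACTB/GAPDH/POLR2A, and fitted bidirectionally against DMSO.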
# [19] = read-out: CYP4A11 (gene 1579); assay: LTEA_HepaRG_CYP4A11: Life Technologies and Expression Analysis (LTEA) Assay for CYP4A11 using HepaRG (AID 2283486)
# Method in brief: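 Differentiated HepaRG cells, serum-free induction medium, exposed 48 h in duplicate to 8-point half-log series from 100 uM in 0.5% DMSO. CYP4A11 mRNA measured by qRT-PCR, normalized to ACTB, GAPDH, POLR2A; bidirectional fit versus DMSO.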
# [20] = read-out: Early growth response protein 1 (EGR1) transcription factor, EGR1 (gene 1958); assay: LTEA_HepaRG_EGR1: Life Technologies and Expression Analysis (LTEA) Assay for Early growth response protein 1 (EGR1) transcription factor using HepaRG (AID 2283490)
# Method in brief: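 EGR1 expression change in human HepaRG after 48 h chemical exposure, assessed by housekeeping-normalized qRT-PCR; concentration-response up to 100 uM, fitted in both directions against DMSO controls.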
# Chain of Cytochrome P450 3A4 (Homo sapiens) (P08684 whole entry, looked up): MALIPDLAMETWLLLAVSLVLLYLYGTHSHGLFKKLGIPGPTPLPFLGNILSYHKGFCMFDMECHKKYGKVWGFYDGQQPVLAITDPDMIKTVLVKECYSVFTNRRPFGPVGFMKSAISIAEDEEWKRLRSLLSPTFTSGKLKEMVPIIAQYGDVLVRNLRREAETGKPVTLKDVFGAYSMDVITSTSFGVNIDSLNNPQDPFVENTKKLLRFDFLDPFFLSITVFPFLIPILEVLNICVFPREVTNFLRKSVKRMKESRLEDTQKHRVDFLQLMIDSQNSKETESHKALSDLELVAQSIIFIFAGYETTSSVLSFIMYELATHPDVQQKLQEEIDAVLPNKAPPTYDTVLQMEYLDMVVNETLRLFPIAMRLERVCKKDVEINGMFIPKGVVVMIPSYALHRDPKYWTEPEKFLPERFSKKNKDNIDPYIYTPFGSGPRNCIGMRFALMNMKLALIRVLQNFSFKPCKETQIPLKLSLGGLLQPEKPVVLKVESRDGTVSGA
# Chain of Cytochrome P450 3A7 (Homo sapiens) (P24462 whole entry, looked up): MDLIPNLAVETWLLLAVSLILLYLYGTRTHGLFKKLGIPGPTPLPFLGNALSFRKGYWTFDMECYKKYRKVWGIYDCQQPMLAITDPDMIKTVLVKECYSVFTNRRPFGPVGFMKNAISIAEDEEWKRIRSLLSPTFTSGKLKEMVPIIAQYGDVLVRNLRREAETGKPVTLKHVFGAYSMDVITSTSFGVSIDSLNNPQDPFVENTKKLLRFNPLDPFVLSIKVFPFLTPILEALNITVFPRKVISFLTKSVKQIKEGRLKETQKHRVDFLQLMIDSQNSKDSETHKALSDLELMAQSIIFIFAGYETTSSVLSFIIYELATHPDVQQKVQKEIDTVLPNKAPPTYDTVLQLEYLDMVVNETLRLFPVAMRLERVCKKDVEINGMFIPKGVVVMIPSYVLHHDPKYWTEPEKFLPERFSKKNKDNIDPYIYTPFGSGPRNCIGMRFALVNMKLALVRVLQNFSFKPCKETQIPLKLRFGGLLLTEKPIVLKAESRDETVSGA
# Chain of Cytochrome P450 2C19 (Homo sapiens) (P33261 whole entry, looked up): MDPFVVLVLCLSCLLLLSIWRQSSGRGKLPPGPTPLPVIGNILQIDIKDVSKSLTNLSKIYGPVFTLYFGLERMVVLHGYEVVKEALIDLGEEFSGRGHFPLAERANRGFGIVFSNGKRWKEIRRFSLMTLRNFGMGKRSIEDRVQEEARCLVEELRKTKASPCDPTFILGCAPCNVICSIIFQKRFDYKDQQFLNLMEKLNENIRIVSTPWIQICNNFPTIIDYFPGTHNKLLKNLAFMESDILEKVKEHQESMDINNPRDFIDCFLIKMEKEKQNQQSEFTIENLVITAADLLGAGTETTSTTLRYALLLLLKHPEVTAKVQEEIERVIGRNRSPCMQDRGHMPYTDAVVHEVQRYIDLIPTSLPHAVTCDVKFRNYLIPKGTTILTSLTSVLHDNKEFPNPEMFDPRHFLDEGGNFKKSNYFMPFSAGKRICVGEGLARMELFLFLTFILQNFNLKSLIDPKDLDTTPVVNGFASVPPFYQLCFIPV
smiles,measurement,setting,value
c1ccc2c(c1)Cc1ccccc1-2,outcome,[1],inactive
same,outcome,[2],inactive
same,outcome,[3],inactive
same,AC50,[4],31.9 µM (active)
same,outcome,[5],inactive
same,outcome,[6],inactive
same,outcome,[7],inactive
same,outcome,[8],inactive
same,outcome,[9],inactive
same,outcome,[10],inactive
same,outcome,[11],inactive
same,outcome,[12],inactive
same,outcome,[13],inactive
same,outcome,[14],inactive
same,outcome,[15],inactive
same,outcome,[16],inactive
same,outcome,[17],inactive
CCCOc1sc(C(=O)N2CCC(c3cc(CN)ccc3F)CC2)c(C)c1Br,outcome,[1],inactive
same,outcome,[2],inactive
same,outcome,[3],inactive
same,AC50,[4],1.96 µM (active)
same,outcome,[18],inactive
same,outcome,[5],inactive
same,outcome,[6],inactive
same,outcome,[7],inactive
same,outcome,[19],inactive
same,outcome,[8],inactive
same,outcome,[9],inactive
same,outcome,[10],inactive
same,outcome,[20],inactive
same,outcome,[11],inactive
same,outcome,[12],inactive
same,outcome,[13],inactive
same,outcome,[14],inactive
same,outcome,[15],inactive
same,outcome,[16],inactive
same,outcome,[17],inactive
C#C[C@]1(O)CC[C@H]2[C@@H]3CCC4=CC(=O)CC[C@@H]4[C@H]3CC[C@@]21C,outcome,[1],inactive
same,outcome,[2],inactive
same,outcome,[3],inactive
same,AC50,[4],9.72 µM (active)
same,AC50,[18],9.92 µM (active)
same,AC50,[5],6.29 µM (active)
same,AC50,[7],0.124 µM (active)
same,outcome,[9],inactive
same,AC50,[10],22.9 µM (active)
same,outcome,[11],inactive
same,outcome,[14],inactive
same,outcome,[15],inactive
same,AC50,[16],0.299 µM (active)
same,AC50,[17],6.05 µM (active)
C=C(C)C(=O)OCCC(F)(F)C(F)(F)C(F)(F)C(F)(F)C(F)(F)C(F)(F)F,outcome,[1],inactive
same,outcome,[2],inactive
same,outcome,[3],inactive
same,AC50,[4],11.8 µM (active)
same,outcome,[5],inactive
same,outcome,[6],inactive
same,AC50,[7],20.1 µM (active)
same,outcome,[8],inactive
same,outcome,[9],inactive
same,outcome,[10],inactive
same,outcome,[11],inactive
same,outcome,[12],inactive
same,outcome,[13],inactive
same,outcome,[14],inactive
same,outcome,[15],inactive
same,outcome,[16],inactive
same,outcome,[17],inactive
